This is a sample that favours compounds with a hit; in the whole collection about 21% have one here.
NS1 function inh: inhibitors of influenza NS1 protein function | AID 2326 | 0.4% of 270,000 active | Potency, µM (series often up to 46.1 µM); calls by dose curve; note: actives are rising curves; nearly all actives have a fitted effect of over 50% in size
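S. cerevisiae expressing influenza A NS1, grown in glucose, washed, then diluted 1:100 into pH 6.0 -URA galactose medium with 23 nl compound. Growth recovery read as OD600; NS1-free strain serves as control.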
CHX counter: counter-screen hit for Shiga toxin inhibitors, cycloheximide; max response, %; 12% of 300,000 active; AID 2314; cell reporter, cycloheximide protein synthesis inhibition counterscreen; in the data active = max response mostly above about 13%, no sharp cut-off; inactive = mostly below about 14%; note: read at 38.3 µM for the half of the compounds with a filed dose
Pf growth 48h: P. falciparum growth inhibition at 48 hours (one generation). P. falciparum luciferase growth in erythrocytes, 48 h. Potency, µM (top dose mostly 28.7 µM), actives largely listed as inhibitors. 5.9% of 310,000 active. AID 504832
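Luciferase-expressing P. falciparum in infected erythrocytes (2% hematocrit, 0.1% parasitemia final) in RPMI 1640/0.5% Albumax were exposed to compound for 48 hours at 37 C, 5% CO2; growth read as luminescence.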
Shiga toxin inh: inhibitors of Shiga toxin in Vero cells. Vero cells, Shiga toxin protein synthesis inhibition reporter. inhibition, % at 38.7 µM. 9.2% of 290,000 active; in the data active = inhibition mostly above about 28%, no sharp cut-off; inactive = mostly below about 43%
Sm TGR block: blocks Schistosoma mansoni thioredoxin glutathione reductase | Q962Y6 | purified TGR, DTNB reduction, TNB absorbance 405 nm | Potency, µM (doses to about 114 µM), actives largely listed as inhibitors | 3% of 360,000 active | AID 485364; note: nearly all actives have a fitted effect of over 60% in size
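Kinetic colorimetric format: TGR-catalysed, NADPH-driven DTNB reduction monitored via TNB absorbance. Enzyme dispensed at 20 nM; compound exposure 15 min at room temperature before reaction start.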
Pf growth 96h: P. falciparum growth inhibition at 96 hour, primary screen for plastid delayed-death inhibitors; AID 504834; 6.9% of 320,000 active; P. falciparum luciferase reporter growth, 96 h; Potency, µM (series often up to 28.7 µM), hits mostly inhibitors
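Compounds incubated with erythrocytes infected by luciferase-expressing P. falciparum (2% hematocrit, 0.05% parasitemia final) for 96 hours, 37 C in 5% CO2. Growth inhibition scored as decreased luciferase luminescence.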
Of the large screens only hits and unclear results are named; the others gave an inactive call. Unless noted, calls come from the whole dose curve; as a rule, active = well fitted curve in the direction sought with a large enough effect; inconclusive = small, poorly fitted or top-dose-only effect, or another doubt; inactive = no such curve, though single readings can be large; an effect the other way counts as inactive or inconclusive.

CCCCN(CC)CCCNC(=O)CN1C(=O)CSc2ccc(S(=O)(=O)N3CCOCC3)cc21	Pf growth 96h inconclusive (no result: NS1 function inh)
Cc1cc(C)cc(C(=O)Nc2ccc(NC(=O)Cc3ccccc3)cc2)c1	none
C[C@H](C(=O)NCc1ccccc1)C(=O)c1ccccc1	none
CS(=O)(=O)c1ccccc1C(=O)Nc1nc2ccccc2[nH]1	none
OCC[C@@H]1C[C@H](O)[C@@H](O)[C@@]2(CCCc3ccccc3O2)O1	none
COc1cc(/C=C/CN2CCN(Cc3ccc(C)o3)C(CCO)C2)ccc1O (stereo not drawn)	Sm TGR block 13µM
COc1cc(OC)c(C2C=C(c3ccc(C)cc3)Nc3c(C(=O)Nc4ccccc4)cnn32)cc1OC (stereo not drawn)	none (no result: NS1 function inh, CHX counter, Pf growth 48h, Shiga toxin inh, Pf growth 96h)
Cc1ccc2cc(NC(=O)Cc3ccccc3)ccc2n1	CHX counter 53.3, Shiga toxin inh 91.7
O=C1NC(=O)/C(=C/c2ccc(O)cc2)S1	CHX counter 36, Shiga toxin inh 75
Cc1cnc(NC(=O)c2ccc(OCC3CCCO3)cc2)s1 (stereo not drawn)	none
COc1ccc(C(=O)NC(=S)N2CCCCC2)cc1	NS1 function inh inconclusive, CHX counter 19, Shiga toxin inh 40 (no result: Pf growth 48h)
Cc1ccc(S(=O)(=O)N2CCOCC2)cc1NC(=O)COC(=O)CSc1ccc(Br)cc1C	none (no result: Pf growth 48h)
O=[N+]([O-])c1ccc(S(=O)(=O)NCC(c2cccnc2)N2CCc3ccccc32)cc1 (stereo not drawn)	Pf growth 48h 12µM, Pf growth 96h 15µM (no result: NS1 function inh, CHX counter, Shiga toxin inh)
Cc1ccc(CNC(=O)Nc2ccc(OC(F)(F)F)cc2)n1C	Sm TGR block inconclusive
OCCCc1nc2ccccc2[nH]1	Pf growth 48h inconclusive, Pf growth 96h inconclusive (no result: NS1 function inh)
Cc1ccc(O)c(NC(=S)NC(=O)/C=C/c2ccco2)c1	CHX counter 47, Shiga toxin inh 67 (no result: Sm TGR block)
O=C(CNc1ccccc1F)Nc1cccc(S(=O)(=O)N2CCCCC2)c1	Pf growth 48h inconclusive, Pf growth 96h inconclusive (no result: NS1 function inh, CHX counter, Shiga toxin inh)
O=C(/C=C/c1ccco1)NC(=S)Nc1ccc(Cl)cn1	Shiga toxin inh 88, Sm TGR block 35µM (no result: Pf growth 96h)
CN(C)CCCn1c(SCC(=O)N2c3ccccc3Sc3ccccc32)nc2ccccc2c1=O	Pf growth 48h 10µM, Pf growth 96h 4.1µM
Cc1cc(NC(=O)CSc2nc(-c3cccs3)cc(C(F)(F)F)n2)no1	Pf growth 48h inconclusive, Pf growth 96h 1.9µM
COc1ccc([C@H]2CC(=O)C=C(c3ccccc3Oc3ccccc3)C2)cc1	Pf growth 48h 10µM, Pf growth 96h inconclusive (no result: NS1 function inh, CHX counter, Shiga toxin inh)
Cn1cc([N+](=O)[O-])c(C(=O)Nc2ccc(Br)cn2)n1	CHX counter 25, Shiga toxin inh 52
CC1Cc2cc(S(=O)(=O)N3CCC(C(=O)N(C)Cc4ccco4)CC3)ccc2N1C(=O)C1CCC1 (stereo not drawn)	Pf growth 48h 12µM, Sm TGR block inconclusive, Pf growth 96h inconclusive
O=C(COC(=O)c1ccccn1)c1ccc(Br)cc1	none
O=C1NC(=Nc2ccc3ccccc3c2)S/C1=C/c1ccco1	Sm TGR block 28µM (no result: NS1 function inh)
COc1cc2ncnc(NCc3ccco3)c2cc1OC	Pf growth 48h inconclusive, Pf growth 96h inconclusive (no result: Sm TGR block)
COc1ccc2c(c1)-c1nc(/N=C/c3ccc(O)c(OC)c3)sc1CC2	Pf growth 96h inconclusive
Cc1ccc(-c2noc(-c3ccoc3C)n2)cc1	CHX counter 49, Shiga toxin inh 83 (no result: Sm TGR block)
CCc1ccc(Nc2cc(C(=O)NCCCN3CCOCC3)c3ccccc3n2)cc1	Pf growth 96h 5.2µM (no result: Pf growth 48h)
COc1ccc(-n2cc(-c3ccc(C)cc3)[n+]3c2SCC3)cc1	Pf growth 48h 0.586µM, Pf growth 96h inconclusive
CCOCCOC(=O)C1=C(C)NC(=O)NC1c1cc2c(cc1Br)OCO2 (stereo not drawn)	Pf growth 96h inconclusive
Cn1c(CN2CCN(C(=O)c3ccc(F)cc3)CC2)nc2cc([N+](=O)[O-])ccc21	Pf growth 48h inconclusive, Pf growth 96h 13µM
COc1cccc(/C=N/n2cnc3ccccc32)c1OC	CHX counter 30.6 (no result: Pf growth 48h)
Cc1nn(CC(=O)OCC(=O)NC(C)c2ccccc2)c(C)c1[N+](=O)[O-] (stereo not drawn)	none
O=C(CCn1cccc1)NC1CCCc2ccccc21 (stereo not drawn)	NS1 function inh inconclusive, Sm TGR block inconclusive, Pf growth 96h 6.57µM
CC(C)NC(=O)c1ccccc1NC(=O)C1COc2ccccc2O1 (stereo not drawn)	Pf growth 48h 10µM
Cc1ccc(N2CC(NC(=O)C3CCCC3)CC2=O)cc1 (stereo not drawn)	none (no result: NS1 function inh, CHX counter, Pf growth 48h, Shiga toxin inh, Pf growth 96h)
CCOc1ccc(C(=O)Nc2ccccc2N2CCCC2)cc1	CHX counter 29, Pf growth 48h inconclusive, Pf growth 96h inconclusive
CCS(=O)(=O)n1nc(-c2ccc(OC)cc2)nc1N	CHX counter 23
COc1ccc(-c2nc(CN3CCC(c4ccccc4)CC3)c(C)o2)cc1OC	Pf growth 48h 12µM, Sm TGR block inconclusive, Pf growth 96h 13µM
O=C(Nc1cccc2ccccc12)N(CCO)C1CCS(=O)(=O)C1 (stereo not drawn)	none
Cc1ccc(-c2nnc(SC(C)C(=O)NCC3CCCO3)nc2-c2ccc(C)cc2)cc1 (stereo not drawn)	Pf growth 48h 13µM, Pf growth 96h 9.3µM (no result: NS1 function inh, CHX counter, Shiga toxin inh)
CCCCc1nc2cc(C(=O)N3CCN(c4cnccn4)CC3)ccc2o1	none
Cc1c(NC(=O)C(C)OC(=O)/C=C/c2ccco2)c(=O)n(-c2ccccc2)n1C (stereo not drawn)	Sm TGR block 45µM (no result: NS1 function inh)
CSc1ccc(NC(=O)NCc2cccnc2)cc1	CHX counter 28, Shiga toxin inh 39
CCOC(=O)N1CCC(NC(=O)c2ccc3c(c2)N(Cc2ccc(Cl)cc2)C(=O)c2ccccc2S3=O)CC1 (stereo not drawn)	none (no result: NS1 function inh, CHX counter, Pf growth 48h, Shiga toxin inh, Pf growth 96h)
Cn1c(CNC(=O)C2CCC(=O)N(CCc3cccc(F)c3)C2)nc2ccccc21 (stereo not drawn)	none
O=C(Nc1ccc2c(c1)ncn2C1CCCCC1)c1ccco1	CHX counter 37, Shiga toxin inh 91
O=C(O)CC/C(=C\c1ccc(N2CCCC2)c([N+](=O)[O-])c1)c1nc2ccccc2s1	none (no result: NS1 function inh)
CC1Cc2ccccc2N1S(=O)(=O)c1cnc(Cl)c(Br)c1 (stereo not drawn)	Sm TGR block 7.9µM, Pf growth 96h inconclusive
COc1cc(NC(=O)c2cccc3c2C(=O)N(Cc2cccnc2)C3)cc(OC)c1OC	none
COc1cc(/C=C/CN2CCN(CCC(C)C)C(CCO)C2)ccc1O (stereo not drawn)	Sm TGR block 13µM
CC1CCN(C(=O)Cn2c3ccc(F)cc3c3nc4n(c(=O)c32)CCCS4)CC1	none
COc1ccc(/C=N/n2c(-c3ccccc3)n[nH]c2=S)cc1	Pf growth 96h inconclusive
COc1ccccc1N1CCN(c2nc3c(S(=O)(=O)c4ccccc4)nnn3c3ccc(Cl)cc23)CC1	none (no result: NS1 function inh, CHX counter, Pf growth 48h, Shiga toxin inh, Pf growth 96h)
COc1ccccc1S(=O)Cc1ccc(C(=O)NCc2ccccc2Cl)o1 (stereo not drawn)	Sm TGR block 15.8µM (no result: Pf growth 48h)
Cc1cc(C)c2oc(-c3ccc(C)c(NC(=O)/C=C/c4ccco4)c3)nc2c1	Sm TGR block 13µM (no result: NS1 function inh, CHX counter, Pf growth 48h, Shiga toxin inh, Pf growth 96h)
